Most compounds without a hit are left out; they make up all but 1.1% or so of the library.
BJeLR viability: MLPCN primary cell-based screen for lethality selective to Ras in HRASV12 cells. BJeLR (HRASV12) viability, CellTiter-Glo ATP luminescence, 48 h. 300,000 tested, 0.17% active. inhibition, % (concentration not given with the values); in the data active = inhibition above about 50%
PrPC TRFRET: inhibitors of human cell surface prion protein PrPC, primary screen, cell-based, TR-FRET; Major prion protein (Homo sapiens), P04156; TR-FRET read-out; inhibition, % at 13.8 µM; 370,000 tested, 0.43% active; in the data active = inhibition above about 24%
MazEF act: activators of E. coli MazEF toxin-antitoxin RNase, primary screen, biochemical, fluorescence, uHTS. Endoribonuclease toxin MazF (Escherichia coli (strain K12)), P0AE70. FAM/BHQ RNA-DNA oligo cleavage fluorescence, 5 h. activation, % at 20 µM. 350,000 tested, 0.32% active. AID 504720, 2011; in the data active = activation above about 50%
PrP 5UTR inh: inhibition of PrP 5' UTR reporter expression | cell-based PrP 5' UTR mRNA reporter, plate reader | inhibition, % (no concentration beside the values) | 340,000 tested, 0.35% active | AID 488862, 2010; in the data active = inhibition above about 52%
PrPC TRFRET cf: confirmation of inhibitors of cell surface human prion protein, confirmation, cell-based, TR-FRET. inhibition, % at 13.8 µM. shares compounds with PrPC TRFRET. 1,500 tested, 65% active. AID 743200, 2013. cell surface PrPC level; in the data active = inhibition above about 25%
LD9 tox: cytotoxicity in LD9 cells, cytotoxicity control for cell surface PrPc inhibitor project, cell-based, luminescence, high throughput | shares compounds with PrPC TRFRET | luminescence viability | inhibition, % at 13.8 µM | 1,500 tested, 29% active; in the data active = inhibition above about 9.5%
Numbers stand for hits; – = inactive; · = no result shown.

SMILES	BJeLR viability	PrPC TRFRET	MazEF act	PrP 5UTR inh	PrPC TRFRET cf	LD9 tox
COc1ccccc1NC(=O)CSc1ncnc2c1oc1ccccc12	–	26	–	–	–	–
CCOC(=O)c1c(C)[nH]c(C(=O)C(C)OC(=O)c2cccc(OCc3c(C)noc3C)c2)c1C (stereo not drawn)	–	38.3	–	–	26.3	–
O=C(NCc1cccnc1)c1c(O)c2cccc3c2n(c1=O)CCC3	–	31.9	–	–	38.7	–
O=C(CSc1ccc2ccccc2c1Br)Nc1cccc(S(=O)(=O)NC2=NCCCCC2)c1	–	39	–	–	48	–
Cc1sc2ncnc(SCC(=O)Nc3ncccc3O)c2c1C	·	27	–	–	32	–
CC(=O)Nc1nc2ncccn2c1-c1ccccc1	·	–	·	·	·	·
COC(=O)[C@]1(C#N)CC(=O)N(CC(C)C)[C@@H]1c1ccccc1	·	–	·	·	·	·
COC(=O)[C@]12C[C@H](CC(=O)N3CCOCC3)C(=O)N(CCC3=CCCCC3)C1=C[C@H](C(C)(C)C)O[C@@H]2C	·	–	·	·	·	·
Cc1cc(C(=O)O)cc(S(=O)(=O)NNC(=O)c2cccs2)c1C	–	42.0	–	–	–	–
COc1cc(C(=O)Nc2scc(-c3ccc(Br)cc3)c2C(=O)O)cc(OC)c1OC	–	56.2	–	–	60.0	–
O=c1oc2ccccc2c(O)c1[C@H]1c2ccc(O)cc2Oc2c1c(=O)oc1ccccc21	–	41.5	–	–	56.6	–
O=C(OCC#CCSc1nnc(-c2cccc3ccccc23)o1)c1sccc1Cl	·	–	·	·	·	·
COC(=O)[C@]12C[C@H](CC(=O)NCc3cccc(C(F)(F)F)c3)C(=O)N(Cc3cccc4ccccc34)C1=C[C@H](COCc1ccccc1)O[C@@H]2C	·	–	·	·	·	·
Cc1cccnc1NC(=O)CSc1ncnc2sc(C)c(C)c12	–	–	–	–	·	·
CCCCNC(=O)C[C@H]1C[C@@]2(C(=O)OC)C(=C[C@H](C(C)(C)C)O[C@@H]2C)N(CCC2=CCCCC2)C1=O	·	–	·	·	·	·
COc1ccc(C2Nc3ccccc3C(=O)N2Cc2ccncc2)cc1COc1ccc(NC(C)=O)cc1 (stereo not drawn)	·	–	·	·	·	·
c1ccc2[nH]c(CNc3nc(N4CCOCC4)nc4c3ncn4-c3ccsc3)nc2c1	·	–	·	·	·	·
CCOc1ccc(/C(O)=C2/C(=O)C(=O)N(c3ccccn3)C2c2ccc(F)cc2)c(C)c1 (stereo not drawn)	–	29	–	–	63	–
COc1ccc(NC(=O)c2sc(=O)n(Cc3ccc(F)c(Cl)c3)c2C)cc1OC	·	29.6	·	·	–	–
O=c1cc(N2CCN(c3ccnc4cc(Cl)ccc34)CC2)[nH]c(=O)n1C1CCCCC1	·	–	·	·	·	·
O=S1(=O)N[C@@H](Cc2ccccc2)COc2cc(N3CCCCC3)ccc21	·	–	·	·	·	·
CNC(=O)OCc1nc(SSC(C)(C)C)n(C)c1COC(=O)NC	·	49.6	–	–	–	92.0
C=CC[C@]12C[C@@]3(O[C@H](c4ccccn4)N=C3C[C@H](c3ccc(OC)cc3)[C@H]1C)N(C1CCN(Cc3ccccc3)CC1)C2=O	·	–	·	·	·	·
O=C(N[C@H](Cc1ccccc1)C(=O)N(CCC1=CCCCC1)CC1CC1)[C@H]1O[C@@H](n2ccc(=O)[nH]c2=O)[C@H](O)[C@@H]1O	·	–	·	·	·	·
COc1ccc(OC)c(NS(=O)(=O)c2ccc(SC)cc2)c1	–	–	–	–	·	·
SMILES	BJeLR viability	PrPC TRFRET	MazEF act	PrP 5UTR inh	PrPC TRFRET cf	LD9 tox
CC(=O)c1c(C(C)=O)c(C)n(-c2cccc([N+](=O)[O-])c2)c1C	–	–	–	–	·	·
O=C(CSc1ccc([N+](=O)[O-])cn1)Nc1ccc2c(c1)OCCO2	–	41	–	–	–	–
CC(C)c1nc2sc3c(=O)[nH]cnc3c2c2c1CCC2	–	–	–	–	·	·
CCCCNC(=O)C[C@H]1C[C@@]2(C(=O)OC)C(=C[C@H](C(C)C)O[C@@H]2C2CC2)N(Cc2ccccc2)C1=O	·	–	·	·	·	·
O=[N+]([O-])c1ccc2nc(CNc3nc(N4CCOCC4)nc4c3ncn4-c3ccsc3)[nH]c2c1	·	–	·	·	·	·
O=C(c1ccccc1)N1CCSC1=S	–	–	–	–	·	·
CCCCCCCCN1C(=O)[C@@H](CC(=O)NCCC(C)C)C[C@@]2(C(=O)OC)C1=C[C@H](C(C)C)O[C@@H]2C1CC1	·	–	·	·	·	·
COCCCNC(=O)C[C@H]1C[C@@]2(C(=O)OC)C(=C[C@H](COCc3ccccc3)O[C@@H]2C)N(CCC2=CCCCC2)C1=O	·	–	·	·	·	·
O=c1[nH]c(Cc2ccccn2)nc2scc(-c3ccccc3Cl)c12	–	26	–	–	–	–
Cc1ccc(-c2csc(NC(=O)c3cccc(C)c3)c2C(=O)O)cc1	–	36.3	–	–	50.4	–
CCN1/C(=C/c2ccc3cccc(C)c3[n+]2CC)Sc2ccccc21	–	28.1	73.2	–	35.5	53.9
CC(C)C[C@H]1COc2ccc(Cl)cc2S(=O)(=O)N1	·	–	·	·	·	·
COc1ccc(C(=O)Nc2ccccc2C(=O)NC(Cc2ccc(O)cc2)C(=O)NNC(=O)c2ccc(C)cc2)cc1 (stereo not drawn)	–	83	–	–	–	–
CCCC(=O)NC(c1ccc(OC)cc1)c1ccc2cccnc2c1O (stereo not drawn)	–	27	–	–	26	32
COC(=O)[C@]12C[C@H](CC(=O)NCCCN3CCCC3=O)C(=O)N(Cc3cccc4ccccc34)C1=C[C@H](C(C)C)O[C@@H]2C1CC1	·	–	·	·	·	·
Cc1cccn2c(=O)c(/C=C3\SC(=S)NC3=O)c(NCCCN3CCOCC3)nc12	–	–	–	–	·	·
CN(C)S(=O)(=O)c1ccc(N2CCCC2)c(C(=O)Nc2nccs2)c1	·	51.8	–	–	53.7	–
O=C(O)C1CC=CCC1C(=O)Nc1ccccc1 (stereo not drawn)	–	–	–	–	·	·
CC[C@@H]1C[C@H]2CC[C@H](O2)[C@H](C)C(=O)O[C@@H](C)C[C@@H]2CC[C@@H](O2)[C@@H](C)C(=O)O[C@H](C)C[C@H]2CC[C@H](O2)[C@H](C)C(=O)O[C@@H](C)C[C@@H]2CC[C@@H](O2)[C@@H](C)C(=O)O1	·	39	·	·	56	55
CC(=O)c1ccc(OCc2cc(C(=O)N(C)Cc3nc4c(C)cccc4[nH]3)no2)cc1	–	26.8	–	–	25.9	–
Cc1ccc(S(=O)(=O)N(C)C)cc1NC(=O)c1cncc(Br)c1	–	27	–	–	–	–
COC(=O)c1cc2c(c3c4ccccc4n(S(=O)(=O)c4ccc(OC)cc4)c13)C(=O)N(Cc1ccc(C(F)(F)F)cc1)C2	·	–	·	·	·	·
CN(C)c1ccc(-[n+]2c(-c3ccccc3)cc(-c3ccccc3)cc2-c2ccccc2)cc1	56.5	30.8	–	–	41.1	47.2
CN(c1ccccc1)S(=O)(=O)c1cccc(C(=O)Nc2nccs2)c1	–	25.8	–	–	–	–
Cc1[nH]n(-c2ccccc2)c(=O)c1/C=N/NC(=O)C(C)C	–	29	–	–	43	–
Cc1cc(C)cc(NC(=O)OC2CC3CC2[C@H]2CCCCN2[C@H]3C)c1 (stereo partly drawn)	·	–	·	·	·	·
CCOC(=O)N1CCN(S(=O)(=O)c2ccc(C(=O)NNc3nc4c(C)cc(C)cc4s3)cc2)CC1	–	25.4	–	·	24.9	–

High-throughput results deposited in PubChem BioAssay by several laboratories.
